Source: PubChem BioAssay (Tox21)
Inconclusive results are not listed. Entries that show only a call come without a potency. Calls of active or inactive are those of the source. Unless noted, calls come from the whole dose curve; as a rule, active = well fitted cell-killing curve with a large enough effect in the repeat runs; inconclusive = weak or mixed curves, or effect the other way; inactive = no such curve, though single readings can be large or run the other way.

target: Retinoic acid receptor RXR-alpha (Homo sapiens) (UniProt P19793); assay: qHTS assay to identify small molecule agonists of the RXR signaling pathway (AID 1159527; calls by dose curve; note: nearly all actives have a fitted effect of over 35% in size); details: HEK293T RXRa-UAS-bla, beta-lactamase ratio, 16 h; series mostly up to 35.3 µM
Sequence (P19793 whole entry, looked up): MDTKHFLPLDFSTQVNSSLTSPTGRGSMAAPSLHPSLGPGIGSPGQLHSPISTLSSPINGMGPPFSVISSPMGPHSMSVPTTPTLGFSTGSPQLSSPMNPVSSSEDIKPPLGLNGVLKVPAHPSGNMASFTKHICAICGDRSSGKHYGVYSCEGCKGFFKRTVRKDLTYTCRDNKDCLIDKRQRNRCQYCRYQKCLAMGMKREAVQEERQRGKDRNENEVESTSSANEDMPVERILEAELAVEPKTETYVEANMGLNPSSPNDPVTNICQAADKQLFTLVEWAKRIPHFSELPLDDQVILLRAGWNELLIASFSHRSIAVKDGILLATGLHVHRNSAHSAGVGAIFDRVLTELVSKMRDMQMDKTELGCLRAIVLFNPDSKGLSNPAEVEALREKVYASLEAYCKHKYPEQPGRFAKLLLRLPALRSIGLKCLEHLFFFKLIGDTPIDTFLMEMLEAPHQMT
In short: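 16 hr incubation of compound-treated RXR-alpha-UAS-bla HEK 293T cells (2% charcoal-stripped FBS, 37 C) preceded a 2 hr room-temperature LiveBLAzer FRET substrate step and blue/green fluorescence measurement.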

| Compound | outcome |
| --- | --- |
| Cc1cc(C)c(C)c(O)c1 | inactive |
| Cc1ccc(S(=O)(=O)NC(=O)NC2CCCC2)cc1 | inactive |
| OCCc1ccncc1 | inactive |
| Cc1ccc(Cl)c(OCC(O)CNC(C)(C)C)c1 (stereo not drawn) | inactive |
| Cc1cccc(C)c1NC(=O)CN1CCCC1 | inactive |
| CC(COc1ccccc1)NC(C)C(O)c1ccc(O)cc1 (stereo not drawn) | inactive |
| C=CC(=O)OCCCCCCCCCC | inactive |
| c1ccc(CCNc2nc(-c3ccccc3)cs2)cc1 | inactive |
| O=C(OC1C[C@H]2CC[C@@H](C1)[N+]21CCCC1)C(O)(c1ccccc1)c1ccccc1 (stereo partly drawn) | inactive |
| CC(CC(C#N)(c1ccccc1)C(C)C)N(C)C (stereo not drawn) | inactive |
| O=C(NC1CCN(CCc2c[nH]c3ccccc23)CC1)c1ccccc1 | inactive |

tested on: not listed separately; assay: qHTS assay to identify small molecule agonists of the RXR signaling pathway - cell viability counter screen (AID 1159529); details: RXR-alpha-bla HEK293T viability, CellTiter-Glo, 16 h; series mostly up to 76.8 µM;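 note: HEK 293T cells carrying an RXR-alpha UAS beta-lactamase reporter; nearly all actives have a fitted effect of over 50% in size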
In short: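 In this parallel viability measure, GeneBLAzer RXR-alpha HEK 293T cells (2% charcoal-stripped FBS) were given a 5 hr preincubation, treated with compounds 16 hr at 37 C, and read by CellTiter-Glo luminescence.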

| Compound | Potency |
| --- | --- |
| Cc1nc(C)c(C)nc1C | inactive |
| Cc1ccc(S(=O)(=O)NC(=O)NC2CCCC2)cc1 | inactive |
| OCCc1ccncc1 | inactive |
| C=C(C)C(=O)OCCCCCCCCCCOC(=O)C(=C)C | inactive |
| CCC1=C(C)CN(C(=O)NCCc2ccc(S(=O)(=O)NC(=O)NC3CCC(C)CC3)cc2)C1=O (stereo not drawn) | inactive |
| Cc1ccc(Cl)c(OCC(O)CNC(C)(C)C)c1 (stereo not drawn) | inactive |
| O=C(C1CCCCC1)N1CC(=O)N2CCCc3ccccc3C2C1 (stereo not drawn) | inactive |
| N#CCCCC(C#N)CCC#N (stereo not drawn) | inactive |
| Clc1nc2ccccc2nc1Cl | inactive |
| CC(C)NC(=O)c1ccccc1N | inactive |
| CC(COc1ccccc1)NC(C)C(O)c1ccc(O)cc1 (stereo not drawn) | inactive |
| C=CC(=O)OCCCCCCCCCC | inactive |
| O=c1[nH]nc(-c2ccc([N+](=O)[O-])o2)o1 | inactive |
| CCN(CC)CC(=O)OCC(=O)[C@@]1(O)CC[C@H]2[C@@H]3CCC4=CC(=O)CC[C@]4(C)[C@H]3[C@@H](O)C[C@@]21C | inactive |
| CCOC(OCC)OCC | inactive |
| Cc1ccc2ccccc2c1[N+](=O)[O-] | inactive |

| Compound | Potency |
| --- | --- |
| C=CC(C)CCC=C(C)C (stereo not drawn) | inactive |
| COC(=O)/C=C/C(C)=C\C=C\C(C)=C\C=C\C=C(C)\C=C\C=C(C)\C=C\C(=O)O | inactive |
| CO[C@@H]1COCC[C@@H]1N[C@@H]1CC[C@@](C(=O)N2CCc3ncc(C(F)(F)F)cc3C2)(C(C)C)C1 | inactive |
| CCCC(=O)OCc1ccccc1 | inactive |
| c1ccc(CCNc2nc(-c3ccccc3)cs2)cc1 | inactive |
| C[C@]12CCC(=O)C=C1[C@@H]1C[C@@H]1[C@H]1[C@@H]3[C@@H]4C[C@@H]4[C@@]4(CCC(=O)O4)[C@@]3(C)CC[C@@H]12 | inactive |
| O=C(OC1C[C@H]2CC[C@@H](C1)[N+]21CCCC1)C(O)(c1ccccc1)c1ccccc1 (stereo partly drawn) | inactive |
| N#Cc1ccc(CC(=O)c2cccc(C(F)(F)F)c2)cc1 | inactive |
| CC(CC(C#N)(c1ccccc1)C(C)C)N(C)C (stereo not drawn) | inactive |
| O=C(NC1CCN(CCc2c[nH]c3ccccc23)CC1)c1ccccc1 | inactive |
| CCCCOC(=O)C(C)Oc1ccc(Oc2ccc(C(F)(F)F)cn2)cc1 (stereo not drawn) | inactive |
| O=C(N[C@@H](Cc1ccccc1)[C@@H](O)C(=O)N1C[C@@H](O)[C@@H](O)C1)c1cc2cc(Cl)ccc2[nH]1 | inactive |
| CC1(C)C(=O)NC(=O)N1CO | inactive |
| CCOc1cc(OCC)c(C(C)=O)cc1OCC | inactive |
| OCCOc1cccc(OCCO)c1 | inactive |
| CC(C)=CCC/C(C)=C/C=N/O | inactive |
